This is a sample that favours compounds with a hit; in the whole collection about 7% have one here.
IL1B secr inh: inflammasome signaling inhibition, IL-1 beta readout. THP-1 LPS/ATP IL-1B secretion, AlphaLISA, 16 h; hits give low values. activity change, % at 57.5 µM. 360,000 compounds, 4.7% hits. AID 743279; in the data active = activity change below about -50%; inconclusive = mostly about -30% to -49%
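Secreted IL-1B measured by AlphaLISA bead assay after 16 h compound exposure of THP-1 cells; compounds (final up to 57.5 uM) added 1 h before LPS (250 ng/mL) and ATP (1.25 mM) stimulation; lower signal means less secretion.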
ATXN2 expr inh: reduces ATXN2 reporter expression in HEK-293 cells | HEK-293 ATXN2-luciferase reporter, luminescence, 24 h | Potency, µM (series often up to 57 µM), hits mostly inhibitors | 360,000 compounds, 0.72% hits | AID 1745845; also: nearly all actives have a fitted effect of over 55% in size
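ATXN2-luciferase reporter cells (luciferase flanked by upstream and downstream ATXN2 gene portions) were treated 24 h at 37 °C with compounds at up to 57 uM. SteadyGlo luminescence gave expression; GF-AFC fluorescence gave viability.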
DRD3 agonist: agonists of human D3 dopamine receptor | max activation, % | 410,000 compounds, 0.58% hits | P35462 | D3R DiscoveRx beta-arrestin cells, luminescence, 90 min | AID 652048; in the data active = max activation above about 30%
Target sequence (P35462 whole entry, looked up): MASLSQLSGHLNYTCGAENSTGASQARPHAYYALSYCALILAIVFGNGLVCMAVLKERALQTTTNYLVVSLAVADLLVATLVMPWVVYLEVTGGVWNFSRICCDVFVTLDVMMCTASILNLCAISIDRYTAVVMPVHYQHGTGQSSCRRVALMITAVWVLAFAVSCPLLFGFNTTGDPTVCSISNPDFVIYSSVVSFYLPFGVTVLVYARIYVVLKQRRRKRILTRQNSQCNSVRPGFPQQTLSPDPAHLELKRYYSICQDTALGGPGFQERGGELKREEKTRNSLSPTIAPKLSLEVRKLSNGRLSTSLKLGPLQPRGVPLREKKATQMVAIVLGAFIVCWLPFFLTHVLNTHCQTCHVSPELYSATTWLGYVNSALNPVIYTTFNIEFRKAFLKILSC
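Agonist mode: compounds and dopamine controls were applied to plated cells for 90 min at 37 degrees C after an overnight attachment at 1500 cells/well. Luminescent read-out followed 30 - 60 minutes at room temperature with DiscoveRx detection reagent.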
Integrin act MD: activates integrin-mediated alleviation for muscular dystrophy. alpha7betagal myoblasts, beta-gal FDG fluorescence, 48 h. Potency, µM (titrated, usually from 38.3 µM), usual class: activators. 350,000 compounds, 0.064% hits; also: nearly all actives have a fitted effect of over 60% in size
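alpha7betagal+/- myoblasts (passage 13, 250/well) treated 48 h at 37C with compounds at 1:260 dilution of DMSO stock. Lysed, then beta-galactosidase activity read as FDG fluorescence (ex 480/em 540) after 30 min, with pre-read for autofluorescence.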
ATXN viability: cell viability loss in ATXN counter-screen. Potency, µM (doses to about 56.7 µM), most hits filed as cytotoxic. S2 cells (HEK-293 line with an ATXN2-luciferase reporter) viability, CellTiter-Fluor protease fluorescence, 24 h. 400,000 compounds, 0.49% hits. AID 651635; also: nearly all actives have a fitted effect of over 40% in size
D3 antag: D3 dopamine receptor (human) antagonism; 360,000 compounds, 2.5% hits; D3R cells, DiscoveRx beta-arrestin luminescence, antagonist mode; hits give low values; AID 652054; P35462; max response, negative = inhibition, %; in the data active = max response below about -50%; inconclusive = no clear call, values can overlap the other calls
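Cells expressing the human receptor were seeded at 1500 cells/well, incubated overnight at 37 degrees C in 5% CO2, then exposed to library compounds with dopamine controls for 90 minutes at 37 degrees C before luminescent detection.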
Of the large screens only hits and unclear results are named; the others gave an inactive call. Unless noted, calls follow the shape of the dose curve; as a rule, active = well fitted curve in the direction sought with a large enough effect; inconclusive = small, poorly fitted or top-dose-only effect, or another doubt; inactive = no such curve, though single readings can be large; an effect the other way counts as inactive or inconclusive.

O=C(NNc1ncnc2c1cnn2-c1ccccc1)c1cccs1	IL1B secr inh -60.2 (no result: ATXN2 expr inh)
CCN1C(=O)[C@@H]2[C@@H](c3ccc(SC4CCCCC4)c(OC)c3)N3CCC[C@@]3(C(=O)OC)[C@@H]2C1=O	none
CC(=O)N1CCN(c2ccc(NC(=O)c3ccc(N4CCCC4)c([N+](=O)[O-])c3)cc2Cl)CC1	ATXN2 expr inh inconclusive, ATXN viability inconclusive
COc1cccc2cc(C(=O)NCc3ccc(Cl)cc3)c(=N)oc12	IL1B secr inh -91
CN(C)S(=O)(=O)c1ccc(C(=O)OCC(=O)Nc2sc3c(c2C#N)CCCCC3)cc1	none (no result: ATXN2 expr inh)
CC(C)(C)c1ccc(CC(=O)N2CCC2(C)C(=O)NS(=O)(=O)Cc2ccccc2)cc1 (stereo not drawn)	none (no result: Integrin act MD)
CCCOc1ccc(/C=C/c2[nH]c(=O)[nH]c(=O)c2[N+](=O)[O-])cc1OCC	none
O=C(/C=C/c1ccc(OCCCF)cc1)N1CCN(Cc2ccccc2)CC1	IL1B secr inh -52.6, D3 antag inconclusive
CCCc1[nH]nc2c1C(c1cn[nH]c1-c1ccc(F)cc1)C(C#N)=C(N)O2 (stereo not drawn)	IL1B secr inh -90.2
Cc1ccc(-c2nc3ccccc3[nH]2)cc1NC(=O)c1ccc2c(c1)OCO2	none
Cc1nc(-c2ccc(NC(=O)C(C)(C)C)cc2)c(-c2ccccc2)o1	none
CCc1nnc(NC(=O)CSc2nc(-c3ccc(F)cc3)cc(-c3ccccc3)c2C#N)s1	none (no result: ATXN2 expr inh)
CCCCCCSc1cc(-c2nc3cnccn3c2NCc2ccccc2)ccc1OC	DRD3 agonist 51.5
O=C(Nc1ccc2oc(-c3ccccc3F)nc2c1)c1ccc2c(c1)OCCO2	IL1B secr inh -54, ATXN2 expr inh inconclusive, ATXN viability inconclusive
CCN(CC)S(=O)(=O)c1cccc(NC(=S)NC(=O)/C=C/c2ccc(S(=O)(=O)N3CCOCC3)cc2)c1	IL1B secr inh inconclusive, D3 antag inconclusive
CCN(CC)CCn1c2c(c(SCC(=O)Nc3ccc(C(C)C)cc3)nc1=O)CCCC2	IL1B secr inh -50
S=c1[nH]nc(-c2cccnc2)n1/N=C/c1ccco1	D3 antag -50.5
O=C(CN1CCCC1)N/N=C/c1c(O)ccc2ccccc12	ATXN2 expr inh 2.82µM, ATXN viability inconclusive
c1ccc(Nc2nc3ccccc3[nH]2)nc1	IL1B secr inh -80, D3 antag inconclusive
Nc1nc(N2CCN(C/C=C/c3ccccc3)CC2)nc2ccccc12	ATXN viability inconclusive, D3 antag -64
CC1Cc2ccccc2N1C(=O)CSc1nn2c(=O)c(C(C)(C)C)nnc2s1 (stereo not drawn)	IL1B secr inh -96, ATXN viability inconclusive
O=C(CCCn1c2ccccc2c(=O)c2ccccc21)Nc1cccc(Cl)c1	ATXN2 expr inh inconclusive (no result: IL1B secr inh, Integrin act MD, ATXN viability, D3 antag)
O=C(O)c1ccccc1Sc1ccccc1S(=O)(=O)NC1CCCCC1	DRD3 agonist 32 (no result: IL1B secr inh)
Cc1cc(C)c2sc(N(CCCN(C)C)C(=O)c3ccc(S(=O)(=O)N(C)C4CCCCC4)cc3)nc2c1	IL1B secr inh -95, ATXN2 expr inh inconclusive, D3 antag inconclusive (no result: ATXN viability)
O=[N+]([O-])c1ccccc1/C=C/CN1CCN(Cc2ccc3c(c2)OCO3)CC1	ATXN viability inconclusive, D3 antag -79 (no result: ATXN2 expr inh)
COc1ccc(S(=O)(=O)N2CCOCC2)cc1NC(=O)COC(=O)C1=COCCO1	ATXN viability inconclusive (no result: ATXN2 expr inh)
c1ccc(COc2cccc(CN3CCN(c4ccccn4)CC3)c2)cc1	DRD3 agonist 39
Oc1ccc(-c2ccccc2)cc1CN1CCCCCC1	D3 antag -93
C(=C\CSc1nnnn1-c1ccccc1)/CSc1nnnn1-c1ccccc1	none
Cc1ccn(CC(=O)N/N=C/c2cc([N+](=O)[O-])ccc2O)n1	D3 antag inconclusive
COCCNC(=O)c1ccc2c(c1)S(=O)(=O)c1ccccc1C2=O	none
Cc1ccc(NS(=O)(=O)c2ccc3[nH]c4c(c3c2)CCCC4)c(C)c1	ATXN2 expr inh inconclusive, ATXN viability inconclusive (no result: IL1B secr inh, Integrin act MD, D3 antag)
O=C(COc1ccc(Cl)cc1Br)N1CCN(S(=O)(=O)c2ccccc2)CC1	IL1B secr inh inconclusive, Integrin act MD inconclusive
COCc1ccc(CN2CCC(n3nccc3NC(=O)C(OC)c3ccccc3)CC2)o1 (stereo not drawn)	none
O=C(Oc1oc(-c2ccco2)nc1C=Nc1ccccc1)c1ccco1	IL1B secr inh inconclusive, D3 antag -50

Screening data (PubChem)
